Test results as given in PubChem BioAssay (NCI).
Compounds without any hit were thinned out: in the full panel of roughly 79,000, 15% have a hit. Calls of active or inactive are those of the source. No stated cut-off is given here; in the data, active means growth inhibition above about 70%; inactive means the rest.

Assays:
[1] = NCI Yeast Anticancer Drug Screen. Data for the rad50 strain (AID 155);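 further: 0% = growth of vehicle-only cultures of the same strain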; settings: S. cerevisiae rad50 strain growth inhibition; at 50.0 µM; stronger effect = higher value
In short: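 Relative growth inhibition (compound vs vehicle) was measured in yeast with a defined repair-gene alteration.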

[2] = NCI Yeast Anticancer Drug Screen. Data for the mec2-1 strain (AID 157); settings: S. cerevisiae mec2-1 strain, at 50.0 µM, stronger effect = higher value
In short: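 mec2-1 yeast strain, carrying an alteration in DNA damage repair or cell cycle control, was exposed to compounds; growth inhibition was measured relative to vehicle-treated controls.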

[3] = NCI Yeast Anticancer Drug Screen. Data for the mlh1 rad18 strain (AID 175); settings: S. cerevisiae mlh1 rad18 strain growth inhibition; at 50.0 µM; stronger effect = higher value
In short: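 Growth inhibition of the yeast strain was measured after compound exposure and expressed relative to vehicle-treated controls. The strain carries defined defects in DNA damage repair.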

Measured: growth inhibition

COc1ccc(C(C#N)N2CCOCC2)cc1 (stereo not given)
inactive: [1] 17.8% | [2] -11.7% | [3] 5.35%

Nc1ccc(Nc2nc3ccccc3s2)c(O)c1
inactive: [1] 22.6% | [2] 2.15% | [3] 24.6%

NC(=O)C(c1ccccc1)N1CCCC1 (stereo not given)
inactive: [1] 2.05% | [2] -17.9% | [3] -0.55%

NC(CCC(=O)OCc1ccccc1)C(=O)OCc1ccccc1 (stereo not given)
inactive: [1] -0.95% | [2] -14.3% | [3] 9.25%

COc1ccc(CCN2C(=O)CSC2=S)cc1OC
inactive: [1] -14% | [2] -17.4% | [3] -2.6%
